# Measured values published in article PMC5540273 (PLoS ONE, 2017).
# System: WNK3
# Details: concentration: 1 μM, replicates: in singlicate; n = 1
# 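Also: KINOMEscan kinase panel screen.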
row,Structure (SMILES),%Inh [%]
1,Nc1ncnc2c1nc(-c1ccccc1)n2-c1ccccc1 [SKF-97293],48
2,NCCCC(NC(=O)c1cc(Br)c(-c2ccnc3[nH]ccc23)s1)c1ccccc1.O=C(O)C(F)(F)F.O=C(O)C(F)(F)F (centres unmarked) [GSK1287544],11
3,CSc1cccc2c(-c3ccncn3)c(-c3ccc(F)cc3)nn12 [GW514786],22
4,CC(C)c1nc(-c2cccc(NS(=O)(=O)c3c(F)cccc3F)c2F)c(-c2ccnc(Nc3ccc(N4CCOCC4)nc3)n2)s1 [GSK2008607],23
5,Cc1cccc(Nc2nc(N[C@H]3CCNC3)ncc2C(N)=O)c1.Cl [GSK2197149],0
6,Nc1ncc(-c2ccc3nccc(-c4ccncc4)c3c2)cc1S(=O)(=O)N1CCOCC1 [GSK1627798],4
7,COc1ccc(CNC(=O)NC2CCN(c3ccnc(Nc4ccc(F)cc4)n3)CC2)cc1 [GSK1379788],23
8,O=C(Nc1n[nH]c2nc(-c3ccc(O)cc3)ccc12)C1CC1 [SB-710363],0
9,CC(C)(C)c1ccc2nccc(Nc3cccc(O)c3)c2c1 [GW856795],40
10,COc1cc(Nc2nccc(-c3c(-c4cccc(NC(=O)c5c(F)cccc5F)c4)nn4ccccc34)n2)cc(OC)c1OC [GSK323521],54
11,O=c1[nH]cc(-c2ccc(N3CCOCC3)cc2)c2sc(-c3cn[nH]c3)cc12 [GSK2276055],8
12,COc1cccc(-c2ccc3c(NC(=O)C4CC4)n[nH]c3n2)c1 [SB-710903],66
13,Nc1ncc(-c2cccnc2)c2scc(-c3ccc4c(c3)CCN4C(=O)Cc3ccccc3)c12 [GSK683281],12

# System: WNK4
# Details: concentration: 1 μM, replicates: in singlicate; n = 1
row,Structure (SMILES),%Inh [%]
1,O=C(Nc1cccc(-c2nn3ccccc3c2-c2ccnc(Nc3cccc(F)c3)n2)c1)c1c(F)ccc(F)c1Cl [GSK357952],0
2,c1ccc(-c2cnc3nccnn23)cc1 [AH20685],0
3,CN(c1ccc(NC(=O)Nc2cc(C(F)(F)F)ccc2F)cc1)c1ccnc(Nc2ccc(S(N)(=O)=O)cc2)n1 [GW809893],0
4,O=C(Nc1n[nH]c2cc(-c3ccoc3)ccc12)C1CC1 [SB-738481],7
5,C[C@@H]1CC[C@@H](C(=O)Nc2ccccc2)CN1c1cc(-c2ccc3c(N)n[nH]c3c2)nc(N)n1 [GSK2286062],0
6,O=C(Nc1cccc(-c2nn3ncccc3c2-c2ccnc(Nc3ccccc3)n2)c1)c1c(F)cccc1F [GSK198271],0
7,COc1cccc(NC(=O)NC2CCN(c3ccnc(Nc4cc(OC)c(OC)c(OC)c4)n3)C2)c1 (centres unmarked) [GSK1379763],11
8,CN1CCN(CCCNc2nccc(-c3c(-c4ccc(F)cc4)nn4cc(C(F)(F)F)ccc34)n2)CC1 [GW621581],0
9,Nc1n[nH]c2cnc(-c3ccccc3)cc12 [SB-642124],38
10,Cc1occc1-c1ncc(OC[C@@H](N)Cc2c[nH]c3ccccc23)cc1-c1ccc2[nH]nc(C)c2c1.O=C(O)C(F)(F)F [GSK682037],0
11,Cl.NC(=O)c1cccc(Nc2nccc(Nc3ccc(Oc4c(Cl)cccc4Cl)c(Cl)c3)n2)c1 [GW659009],0
12,CCCCc1nn2ncccc2c1-c1ccnc(Nc2ccc(N3CCN(C)CC3)cc2)n1 [GW684941],56
13,CCc1ccc(-c2ccc3c(c2)-c2c(cnn2C)S(=O)(=O)N3C)cc1,0
14,c1ccc(-c2n[nH]cc2Nc2ccnc3ccccc23)nc1 [GW694077],4
15,c1ccc(Oc2ccc(Nc3ccnc4cc(-c5ccc(CNCCN6CCOCC6)o5)ccc34)cc2)nc1 [GW567145],8
16,Cn1cc(-c2[nH]c3cc(NC(=O)[C@H](N)C4CCCCC4)cc4c3c2C=NNC4=O)cn1,0
17,FC(F)(F)c1ccc(/C=C/c2cncnc2Nc2ccc3[nH]c(Cc4ccccc4)nc3c2)cc1 [GW709199],0
18,COc1cc2c(cc1OCCN1CCNCC1)ncc1c3ccc(C#N)cc3[nH]c21,9
19,CC(=O)N1CCN(c2ccc(Nc3nccc(-c4sc(C(C)C)nc4-c4cccc(NS(=O)(=O)c5cccc(Cl)c5)c4)n3)cn2)CC1 [GSK1660437],0

row,Structure (SMILES),%Inh [%]
1,Cc1ccc(F)c(C(=O)Nc2cccc(-c3nn4ccccc4c3-c3ccnc(Nc4cccc(F)c4)n3)c2)c1F [GSK361061],0
2,Cc1cccc(NC(=O)Nc2ccc(Oc3ncnc4ccn(C)c34)cc2)c1,0
3,COc1cc(Nc2nccc(N3CCC(NC(=O)Nc4cccc(C(C)=O)c4)C3)n2)cc(OC)c1OC (centres unmarked) [GSK1379753],41
4,C[C@@H](Oc1cc(-n2cnc3cc(-c4ccnc(NCCS(C)(=O)=O)c4)ccc32)sc1C(N)=O)c1ccccc1Cl [GSK907232],37
5,COC(=O)Nc1nc2cc(Oc3ccc(NC(=O)Nc4cc(C(F)(F)F)ccc4F)cn3)ccc2[nH]1.Cl.Cl [GW681170],39
6,Nc1ncnc2c1nc(-c1ccccc1)n2-c1ccccc1 [SKF-97293],28
7,NCCCC(NC(=O)c1cc(Br)c(-c2ccnc3[nH]ccc23)s1)c1ccccc1.O=C(O)C(F)(F)F.O=C(O)C(F)(F)F (centres unmarked) [GSK1287544],8
8,CSc1cccc2c(-c3ccncn3)c(-c3ccc(F)cc3)nn12 [GW514786],24
9,CC(C)c1nc(-c2cccc(NS(=O)(=O)c3c(F)cccc3F)c2F)c(-c2ccnc(Nc3ccc(N4CCOCC4)nc3)n2)s1 [GSK2008607],59
10,Cc1cccc(Nc2nc(N[C@H]3CCNC3)ncc2C(N)=O)c1.Cl [GSK2197149],0
11,Nc1ncc(-c2ccc3nccc(-c4ccncc4)c3c2)cc1S(=O)(=O)N1CCOCC1 [GSK1627798],9
12,COc1ccc(CNC(=O)NC2CCN(c3ccnc(Nc4ccc(F)cc4)n3)CC2)cc1 [GSK1379788],27
13,O=C(Nc1n[nH]c2nc(-c3ccc(O)cc3)ccc12)C1CC1 [SB-710363],70
14,CC(C)(C)c1ccc2nccc(Nc3cccc(O)c3)c2c1 [GW856795],0
15,COc1cc(Nc2nccc(-c3c(-c4cccc(NC(=O)c5c(F)cccc5F)c4)nn4ccccc34)n2)cc(OC)c1OC [GSK323521],19
16,O=c1[nH]cc(-c2ccc(N3CCOCC3)cc2)c2sc(-c3cn[nH]c3)cc12 [GSK2276055],0
17,COc1cccc(-c2ccc3c(NC(=O)C4CC4)n[nH]c3n2)c1 [SB-710903],87
18,Nc1ncc(-c2cccnc2)c2scc(-c3ccc4c(c3)CCN4C(=O)Cc3ccccc3)c12 [GSK683281],0
